Measurements reported in the supplement of paper PMC3484114.
± gives the standard deviation.

Each compound was assayed on OVCAR-3-derived ovarian cancer stem-like cells (spheroids) (assay: cell growth relative to untreated control; higher = more growth (less inhibition)). Conditions: 2.29 µM; 96 h.
Summary of the method: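 Percent growth was calculated against untreated wells once blanks were subtracted and Grubbs outliers removed. The cells were OVCAR-3 spheroid-derived stem-like cells, trypsinized and plated at 50,000 cells/mL in stem cell medium on ultra-low attachment 96-well plates for a 24 h preincubation. They were then exposed to compounds at 2.29 uM for 96 h at 37°C, 5% CO2, in 4 replicate wells, and viability was measured by TOX8 resazurin fluorescence (ex 560/em 590 nm) after 4 h.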

CC(C)c1cccc(O)c(=O)c1 and COC(=O)c1ccc(=O)c2nc3/c(=C/O)c(O)cc(=O)c3[nH]c12 are within error of each other in cell growth: 91.8 ± 19% for the first, 109 ± 44% for the second.

Compared with CC(C)C(C)C=CC(C)C1CCC2C3=CC=C4CC(O)CCC4(C)C3CCC21C (configuration not stated), CC[C@]1(O)C[C@H]2CN(CCc3c([nH]c4ccccc34)[C@@](C(=O)OC)(c3cc4c(cc3OC)N(C=O)[C@H]3[C@@](O)(C(=O)OC)[C@H](OC(C)=O)[C@]5(CC)C=CCN6CC[C@]43[C@@H]65)C2)C1 is lower in cell growth: 97.6 ± 23% for the first, 27 ± 6% for the second.

First: COc1ccc(/C=C2\CCc3ccccc3C2=O)cc1OC
Second: O=C1c2ccccc2C(=O)c2sc(Nc3ccc(Cl)cc3)nc21
The cell growth of the first is higher: 95.7 ± 11% for the first, 14.5 ± 3.2% for the second.

First: NC(=O)C1=C[C@H]2[C@H]3C=C[C@@]2(O)C(=O)O[C@@H]3O1
Second: O=C1Nc2c(Cl)cc(Cl)cc2C1=O
The cell growth of the first is higher: 91.3 ± 15% for the first, 22.4 ± 13% for the second.

O=[N+]([O-])c1ccc(N=Nc2c(O)[nH]c3ccccc23)c([N+](=O)[O-])c1 and N#CCCN(CCC#N)c1ccc(/C=C2/N=C(c3cc([N+](=O)[O-])ccc3Cl)OC2=O)cc1 are within error of each other in cell growth: 132 ± 29% for the first, 114 ± 40% for the second.

CN1CCC23c4ccccc4NC1C21CCN(C)C3Nc2ccccc21 and CC(=O)[O][Hg].c1ccc2c(c1)ccc1ccccc12 are within error of each other in cell growth: 118 ± 10% for the first, 132 ± 32% for the second.

C[CH2][Ge]([CH2]C)([CH2]C)[O]C(=O)CCC(=O)[O][Ge]([CH2]C)([CH2]C)[CH2]C and CCCCCCCCCCCCCCCCOCC(O)CO (configuration not stated) are within error of each other in cell growth: 110 ± 7.5% for the first, 126 ± 28% for the second.

CCOc1cccc(/C=N/N=C2\C(=O)Nc3c(Cl)cc(Cl)cc32)c1O and CCc1cccc(C(C)C)c1NC(=O)/C(=N\NC(N)=O)C(C(=O)OC)c1cnc2ccccc2n1 (configuration not stated) are within error of each other in cell growth: 85.4 ± 13% for the first, 71.4 ± 14% for the second.

Cn1c(=O)c2nc3sc4c(n3c2n(C)c1=O)C(=O)c1ccccc1C4=O and [O-][S+]1c2ccccc2N=C(c2cccc3ccccc23)CC1c1cccc2ccccc12 (configuration not stated) are within error of each other in cell growth: 115 ± 20% for the first, 84.1 ± 16% for the second.

First: c1coc(CNc2ncnc3[nH]ncc23)c1
Second: C/C=C(\CCC1NCCc2c1[nH]c1ccccc21)[Si](C)(C)C (configuration not stated)
The cell growth of the first is lower: 37.7 ± 8.4% for the first, 86.5 ± 9.4% for the second.

COc1ccc2cc1Oc1ccc(cc1)CC1c3cc(c(OC)cc3CCN1C)Oc1c(OC)c(OC)cc3c1C(C2)N(C)CC3 (configuration not stated) and CN1CCN(CN2C(=O)C3C4C=CC(C3C2=O)C2C3C(=O)N(CN5CCN(C)CC5)C(=O)C3C42)CC1 (configuration not stated) are within error of each other in cell growth: 88.5 ± 18% for the first, 91.4 ± 32% for the second.
